# Reference: PubChem BioAssay (NCATS)
# Inconclusive results are not listed. Entries that show only a call come without a potency. Calls of active or inactive are those of the source. The call rests on the fitted dose curve; in most records, active means well fitted inhibition curve with a large enough effect; inconclusive means small, poorly fitted or top-dose-only effect; inactive means no such curve, though single readings can be large or run the other way.
# Molecular target: Retinaldehyde dehydrogenase 3 (Homo sapiens) (UniProt P47895)
# Assay: qHTS for Inhibitors of the Aldehyde Dehydrogenase Family (ALDH1A3) Confirmatory screens (AID 2061311); further: nearly all actives have a fitted effect of over 60% in size
# Conditions: ALDH inhibition qHTS; series mostly up to 46 µM
# Potency means the concentration at half of the fitted maximal effect.
row,SMILES,Potency
1,CN(Cc1ccc(-c2ccccc2)cc1)CC1CCCCC1,35.5 µM (active)
2,Cc1cc(C)n2nc(SCC(=O)Nc3ccccc3C)nc2n1,inactive
3,CCOc1ccc(NC(=O)Nc2cc3c(cc2N2CCCCC2)n(C)c(=O)n3C)cc1,inactive
4,O=C(CSc1nc(-c2ccco2)nc2cc(=O)[nH]n12)Nc1ccccc1Cl,inactive
5,CC(=O)Nc1ccc(CN2CCCC(N3CCN(c4ccccc4)CC3)C2)cc1 (stereo not given),inactive
6,Cc1noc(C)c1-c1cnc(Nc2ccc(F)c(Cl)c2)c2c1CCO2,31.6 µM (active)
7,Cn1ccc(Nc2ccc3nnc(-c4ccccn4)n3n2)n1,inactive
8,Cc1ccc(NC(=O)CSc2nc3ncccc3[nH]2)cc1F,inactive
9,COc1ccc(C)cc1NC(=O)N1CCC(OC2CCN(Cc3ccccc3)CC2)CC1,inactive
10,O=C(CCc1ccccc1)Nc1ccc([C@@H](O)[C@H]2COCC(=O)N2Cc2ccncc2)cc1,inactive
11,O=[S+]([O-])(c1ccccc1)c1nnn2c1nc(N1CCC(F)CC1)c1ccccc12,inactive
12,O=C(CC1CCOCC1)NCc1ccc(N2CCOCC2)cc1,inactive
13,O=C(O)c1cc(Br)c(O)c2ncccc12,inactive
14,CCOc1ccc(NC(=O)CN2CCN(c3ccc(Cl)cc3)CC2)cc1,inactive
15,O=S(=O)(Nc1nc2ccccc2s1)c1ccc(NCc2ccc(Br)cc2O)cc1,14.2 µM (active)
16,O=C(O)c1ccc(Cn2c(SCc3ccc(F)cc3)nc3ccncc32)cc1,inactive
17,N#Cc1cccc(C(=O)Nc2ccc([C@H]3OCC(=O)N(C4CCOCC4)[C@@H]3CO)cc2)c1,inactive
18,COCCNC(=O)c1cc(-c2ccc(OC)cc2)nc2c1c(C)nn2-c1ccccc1,25.1 µM (active)
19,N#Cc1cccc(C(=O)Nc2ccc3c(N4CCOCC4)ncnc3c2)c1,inactive
20,CN(C(=O)c1cnc2n[nH]c(-c3ccccc3)c2n1)c1ccccc1,inactive

row,SMILES,Potency
1,Cc1cc(Br)ccc1NC(=O)CCNS(=O)(=O)c1cccc2nonc12,inactive
2,COc1ccccc1-c1ccc2ncc(Nc3cccc(O)c3)n2n1,inactive
3,COCCn1c(CNC(=O)c2cc([N+](=O)[O-])ccc2Cl)nc2cccnc21,inactive
4,CCc1ccc(O)c(C(=O)c2cnc3cc(-c4ccc(C)cc4)nn3c2)c1,inactive
5,CCOc1ccc(S(=O)(=O)NCc2nc3cccnc3n2Cc2ccccc2OC)cc1,15.8 µM (active)
6,CCOc1ccc(NC(=O)NCCCN2CCN(c3ccc(OC)cc3)CC2)cc1,inactive
7,CN(C)Cc1nnc(C2CC(NC(=O)c3ccc4scnc4c3)C2)n1C (stereo not given),inactive
8,O=c1c2cnn(-c3ccc(Cl)cc3)c2ncn1Cc1cccc(C(F)(F)F)c1,inactive
9,O=C(CSc1nc2ncccc2[nH]1)Nc1cc(F)ccc1F,inactive
10,O=C(CN1CCN(c2ccc(Cl)cc2)CC1)Nc1ccc(F)c(F)c1,inactive
11,Cc1cccc(-c2cccc(CN)c2)c1,inactive
12,Cc1ccc(Oc2nc3c(c(=O)n(Cc4ccccc4Cl)c(=O)n3C)n2C)cc1C,inactive
13,Cn1cc(-c2cnc(Nc3ccncc3)c3c2CCO3)cn1,inactive
14,COc1ccccc1-c1cnc2n[nH]c(-c3ccccc3C)c2n1,inactive
15,Fc1cccc(Cc2noc(-c3nc(-c4ccccc4)no3)n2)c1,inactive
16,COc1ccc(-c2nc3ccccc3c(=O)n2Cc2ccccc2)cc1OCc1ccc(NC(C)=O)cc1,22.5 µM (active)
17,CCOc1ccccc1NC(=O)Nc1cc(C(=O)NCc2ccc(C)cc2)ccc1N1CCCC1,inactive
18,COc1ccc(C(=O)NCc2nnc3ccc(-c4ccccc4)nn23)c(C)c1,inactive
19,CCOc1ccc(NC(=O)N2CCC(CC(=O)NCc3ccccc3)C2)cc1 (stereo not given),inactive
20,COc1ccc(CC(=O)Nc2ccc([C@H]3OCC(=O)N(Cc4ccccc4)[C@@H]3CO)cc2)cc1,inactive
